Reference: PubChem BioAssay AID1508600 (Functional Genomics Laboratory (NCATS/FGL), 2020)
In all, about 53,000 sequences went through this assay and about 3,700 (7%) were called active.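 Rule for the calls: active = gene knockdowns whose robust z-score for IL-1 alpha signal is at least 2 or at most -2, so actives lie on both sides; inactive = the rest.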 Shown is part of a subset that was picked to be rich in actives.

assay: Components of the Cytosolic LPS Sensing Pathway: Gene Identification via Genome-wide siRNA Screen; details: RAW264.7 macrophages, IL-1a HTRF, actives lie on both sides, screened at 100 nM (by protocol), cells primed 5 h with Pam3CSK4 first;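 note: robust z of the log signal after scaling to non-targeting control siRNA wells of the plate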
How it was run: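 RAW264.7 mouse macrophages reverse-transfected with single siRNAs (100 nM final) for 48h, primed with Pam3CSK4 for 5 hours, then transfected with LipidA for 24 hour. Supernatant IL-1a read by HTRF; values normalized to negative-control median, log-transformed robust z-scores.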

Q: For GGCUAUUUUGCUGUACCUCTT against Gbgt1, which z-score is on record?
A: 0.589 (inactive)

Q: With GCCAUUAAAGGUAACACUGTT against Tmbim7 as the sequence, how does the z-score read?
A: 0.0423 (inactive)

Q: Which z-score does the source give for CCUGCUUGCCAACACCAUATT against Slc39a13 here?
A: -2.2 (active)

Q: Which z-score does the source give for GGAUACUCCUCUGAGUAGUTT against Mtmr11 here?
A: -0.469 (inactive)

Q: Which z-score does the source give for CCUUCUACUGGCAACCUAUTT against Zfp110 here?
A: 0.25 (inactive)

Q: For GGCAUCUUUCACAGUUUUGTT against Hspa12b, which z-score is on record?
A: 2.13 (active)

Q: With GGAAGGAAUUGGUUACCUATT against Cep72 as the sequence, how does the z-score read?
A: -0.2 (inactive)

Q: For GGGUACCUACAUAGACAAGTT against Rps11, which z-score is on record?
A: 0.0651 (inactive)

Q: Which z-score does the source give for GGAUGAAAAGAUUGAACUCTT against Gart here?
A: 3.22 (active)

Q: With GGUCACAAUGGUUUAAGGATT against Tacr1 as the sequence, how does the z-score read?
A: -0.943 (inactive)

Q: For GCUUAGAUCACCUAAUGACTT against Parp3, which z-score is on record?
A: 1.18 (inactive)

Q: With GGUCAAGAGUGCCCUAAAATT against Olfr398 as the sequence, how does the z-score read?
A: -1.63 (inactive)

Q: For CAAACCUUGUUGCCAUGACTT against Olfr406, which z-score is on record?
A: 0.0688 (inactive)

Q: Which z-score does the source give for CGGAAGAAGCCAGUUAAGATT against Apol9b here?
A: 0.665 (inactive)

Q: With GGACAAAGAGGAAUGGAUATT against Tank as the sequence, how does the z-score read?
A: -1.19 (inactive)

Q: Which z-score does the source give for CGCUCUGUUAAUGCAGGAUTT against Papss1 here?
A: 3.22 (active)

Q: For GGCCCGAAACAAGAAAUCCTT against Ikbke, which z-score is on record?
A: 0.957 (inactive)

Q: For GGAUUUCCUUGGUUCUUUUTT against Mylip, which z-score is on record?
A: 0.145 (inactive)

Q: For GGCCUAUCUUCUUUACAUATT against Ctbs, which z-score is on record?
A: 0.348 (inactive)

Q: With GGAUGACUUGAUUAUCUUUTT against Adrm1 as the sequence, how does the z-score read?
A: 0.603 (inactive)

Q: With CCUCUGAGUGGAACACCUATT against Sfr1 as the sequence, how does the z-score read?
A: -3.54 (active)

Q: Which z-score does the source give for GGAGGAGCGUACUAUUUAATT against Slc12a2 here?
A: 3.34 (active)

Q: Which z-score does the source give for GCCUUGGUACCAUAAUGCATT against Synm here?
A: 0.224 (inactive)

Q: Which z-score does the source give for CCGAUCACUCAUGGUUGACTT against Sra1 here?
A: 0.565 (inactive)

Q: For GCCAAUCGUAACUUGCUAATT against Arhgap19, which z-score is on record?
A: 0.865 (inactive)

Q: For GGAGAUUGAUGAGCAUGCCTT against Rab40b, which z-score is on record?
A: -2.15 (active)

Q: Which z-score does the source give for GCACACCUAUGUCCACUCUTT against Aars here?
A: -0.923 (inactive)

Q: With GGUCUUCAAUUUCUUCAAATT against 4930430F08Rik as the sequence, how does the z-score read?
A: 0.928 (inactive)

Q: With GGCUAAGCUGAAGAAGCACTT against Fam219b as the sequence, how does the z-score read?
A: -0.326 (inactive)

Q: Which z-score does the source give for GGGCAAGACUUAAUUUUGGTT against Dppa1 here?
A: -0.36 (inactive)

Q: Which z-score does the source give for GAAAAAUAAUGGAGUUUGGTT against Gtf2h5 here?
A: 0.513 (inactive)

Q: Which z-score does the source give for GGUUUACUGUGAAAAAAGATT against Morc2b here?
A: 0.0774 (inactive)

Q: For CUGAUCCUUCAAUUAACAUTT against Olfr202, which z-score is on record?
A: 0.0318 (inactive)

Q: With GGUACUUUAUAGGAACAGUTT against Zbtb41 as the sequence, how does the z-score read?
A: -0.973 (inactive)

Q: With GCGAAGCGAAUCCUUUUUCTT against Fosl2 as the sequence, how does the z-score read?
A: 0.0982 (inactive)

Q: For GGGCCUUGUUUUAGGAAUUTT against Lap3, which z-score is on record?
A: 2.2 (active)

Q: For CCCAUGACUAUCCAAACAATT against Kcnmb2, which z-score is on record?
A: -1.52 (inactive)

Q: For UUACUGGUUGCUGUUGUGGTT against Alyref, which z-score is on record?
A: 1.35 (inactive)

Q: With GGAAUCAAACUGGAUUGAUTT against Pi4k2b as the sequence, how does the z-score read?
A: 2.01 (active)

Q: For CCUAAAAGCAGGCCAAAAUTT against Dhx29, which z-score is on record?
A: -1.26 (inactive)

Q: For GGAGGUUGGGAUGAAUUAUTT against Rab6b, which z-score is on record?
A: 4.26 (active)

Q: For GCUAUGGGUAAACUUUUUGTT against Olfr354, which z-score is on record?
A: 0.905 (inactive)

Q: With CCUAAUGGUUCAGGAUACGTT against Pcdhb5 as the sequence, how does the z-score read?
A: -0.641 (inactive)

Q: For GGCACCAUCUACGACUAUGTT against Gpx5, which z-score is on record?
A: -0.649 (inactive)

Q: With CCAGCCAGACUGAAAAAGCTT against Stmnd1 as the sequence, how does the z-score read?
A: -0.652 (inactive)

Q: With GGAAAUCGAGCAAAAGACATT against Cep104 as the sequence, how does the z-score read?
A: 1.5 (inactive)

Q: With GGCAAAAGCACUGAAGAGATT against Ar as the sequence, how does the z-score read?
A: -0.63 (inactive)

Q: With GGAAGAUGCCAUCUUACACTT against Borcs7 as the sequence, how does the z-score read?
A: 2.5 (active)

Q: With GGGCUACAAGAAAAAGUAUTT against Krt85 as the sequence, how does the z-score read?
A: 2.69 (active)

Q: For GCAAAUUUACCUCGGUUUUTT against Olfr46, which z-score is on record?
A: 0.388 (inactive)

Q: For CCUCUGCUUUGUUACUUCCTT against Olfr1431, which z-score is on record?
A: -0.287 (inactive)

Q: With CGAAACCUCUAAGAAGAUATT against Pole as the sequence, how does the z-score read?
A: -0.264 (inactive)

Q: With GGCAUGAGCGAGUUAAACCTT against Usp53 as the sequence, how does the z-score read?
A: 1.65 (inactive)

Q: For GGUUGCCAAUGACACUCGGTT against Trak2, which z-score is on record?
A: -0.342 (inactive)

Q: With GGCCACAGAGCCAAAGAUUTT against Cdca7 as the sequence, how does the z-score read?
A: 0.808 (inactive)

Q: Which z-score does the source give for GGGCUCAUUGCUAAAACACTT against Sgcg here?
A: -0.221 (inactive)

Q: For CCCUGUGACUCCAAAAUGATT against Dbh, which z-score is on record?
A: -1.01 (inactive)

Q: With GGUAGAGAGACUGUAAUUATT against Ppp2r1b as the sequence, how does the z-score read?
A: -0.598 (inactive)

Q: With GGCUGAAUCACCAGAACAUTT against Ikbke as the sequence, how does the z-score read?
A: -0.644 (inactive)

Q: For GGUGUUCGAUGGACGUGAUTT against Bmp1, which z-score is on record?
A: -0.183 (inactive)

Q: With GGCGAUUUACAAGCUGAAGTT against Guca1b as the sequence, how does the z-score read?
A: 0.566 (inactive)

Q: Which z-score does the source give for GGGAGUUAUAUUAGUCUAUTT against Rab18 here?
A: 0.436 (inactive)

Q: With GGAAGCAUUCCAAUGGUAGTT against Cyp2c39 as the sequence, how does the z-score read?
A: -0.532 (inactive)

Q: Which z-score does the source give for GGGCCUCCUUCUCAUCAUUTT against Scarf2 here?
A: 0.9 (inactive)

Q: For GCAGAUCACUGGAGUAAACTT against Spz1, which z-score is on record?
A: -0.381 (inactive)

Q: Which z-score does the source give for “CCCUGAACCCUAACAUCACTT against Tcirg1” here?
A: 0.593 (inactive)

Q: For CCAAGAUAGUCCCUAUCCCTT against Scamp3, which z-score is on record?
A: 0.346 (inactive)

Q: For GCCCUACCUUACCUGAUACTT against Rab17, which z-score is on record?
A: 2.03 (active)

Q: Which z-score does the source give for GGCUUUUGAAGUAAAUACATT against Pcdhb14 here?
A: 2.65 (active)

Q: For GCCGUCUUUACAUUCCUGATT against Olfr605, which z-score is on record?
A: 0.8 (inactive)

Q: Which z-score does the source give for GCUAGAAAUAAGGCUGCACTT against Plekhg6 here?
A: -1.2 (inactive)

Q: Which z-score does the source give for GCUGAACCUAUGAGGGAGATT against Gpank1 here?
A: 0.809 (inactive)

Q: Which z-score does the source give for CCAUUAAGAUCCGAAGUAUTT against Lrrc58 here?
A: -0.36 (inactive)

Q: With CCAAGUUCACAAUUGUUCUTT against Gimap8 as the sequence, how does the z-score read?
A: -0.263 (inactive)

Q: For GCUCUAGAAAGUUACAGAUTT against Crtam, which z-score is on record?
A: 0.317 (inactive)

Q: Which z-score does the source give for GAAACUUUGAGUCCUCCAGTT against Dop1b here?
A: 3.22 (active)

Q: With GGAACCAAAAGCCUGGCGATT against Pkd1l3 as the sequence, how does the z-score read?
A: -1.68 (inactive)

Q: Which z-score does the source give for GGAAUUCAGCUUUGUGCAATT against Asl here?
A: 0.764 (inactive)

Q: With GGCGAAAUGGUAAACCGAGTT against Adgrg2 as the sequence, how does the z-score read?
A: 0.0183 (inactive)

Q: For CCCUGUGAAAGUGUCAUAUTT against Pigq, which z-score is on record?
A: 1.28 (inactive)

Q: With GCCAUGCAAAUCGAUGGGUTT against Rora as the sequence, how does the z-score read?
A: -2.69 (active)

Q: Which z-score does the source give for GGAGCAAGGCUACAUUUUUTT against Itih3 here?
A: 1.36 (inactive)

Q: With CCGGUUACCAAUUGAUAAATT against Smc3 as the sequence, how does the z-score read?
A: -1.15 (inactive)

Q: For GGGCAGCAAAGAAUUAACUTT against Ptpmt1, which z-score is on record?
A: -0.619 (inactive)

Q: For CGACUAUUUGGGUGGCAAGTT against Scin, which z-score is on record?
A: -0.103 (inactive)

Q: With GCACUUAUACUACUUAGUUTT against Abca8a as the sequence, how does the z-score read?
A: 2.4 (active)

Q: For GCCUUUGGAAGUUCAGAACTT against Rnf216, which z-score is on record?
A: -1.07 (inactive)

Q: For GGAAGUCAAGAAAGUGGCCTT against H1f0, which z-score is on record?
A: -0.294 (inactive)

Q: Which z-score does the source give for GGAGGUUUUCAUGGUUAUCTT against Nrgn here?
A: 0.0293 (inactive)

Q: For UCUUACAAACUAGCUCUCCTT against Crabp2, which z-score is on record?
A: -0.777 (inactive)

Q: Which z-score does the source give for GCCUUAAUGAGGGUUAUGCTT against Fbp1 here?
A: -1.11 (inactive)

Q: For GCAGCUAUUGAGCAUGGUGTT against Atp6v1g3, which z-score is on record?
A: -2.16 (active)

Q: Which z-score does the source give for CCAUAUGUGCUCACCUUUATT against Marveld2 here?
A: -0.641 (inactive)

Q: Which z-score does the source give for GCCAUAUAAGAUUCUUGUGTT against Pi4kb here?
A: -0.63 (inactive)

Q: With GGUGAUGACGAAGGAAUCCTT against Zfpm2 as the sequence, how does the z-score read?
A: -1.51 (inactive)

Q: Which z-score does the source give for GGACUUGGAGAGCAAAAGCTT against Ano2 here?
A: -2.14 (active)

Q: With GGAAGGACAGACAGACAAGTT against Pxt1 as the sequence, how does the z-score read?
A: 0.165 (inactive)

Q: Which z-score does the source give for GCACUAGCUAAUAAUGCAATT against Oxsm here?
A: -1.54 (inactive)

Q: With CGUCUAUCUUGGAUUACUATT against Dll1 as the sequence, how does the z-score read?
A: 2.11 (active)

Q: For GGCGAAUGGAAGAUAAUGCTT against Stxbp3, which z-score is on record?
A: -0.233 (inactive)

Q: With GCAUUUAGGUCUGAUAAAGTT against Gpr61 as the sequence, how does the z-score read?
A: 0.00391 (inactive)

Q: For “GCCUUUAUAGUCUUAAGCATT against Ndc1”, which z-score is on record?
A: -0.209 (inactive)

Q: Which z-score does the source give for GCACAACGACCUUUCCAGGTT against Chst12 here?
A: -0.561 (inactive)

Q: With GGUUGUUUUGGAAUUGAUATT against Smu1 as the sequence, how does the z-score read?
A: -2.82 (active)

Q: Which z-score does the source give for CGGUGACAUUUGUGAAACUTT against Smn1 here?
A: -2.05 (active)

Q: For GGACCUUUUAUCUGAAAUGTT against Papln, which z-score is on record?
A: 1.54 (inactive)

Q: For GGUGACACACUAGUAGACUTT against Sclt1, which z-score is on record?
A: 3.47 (active)

Q: Which z-score does the source give for GGGAUGUAUUUCAACAACUTT against Wwox here?
A: 0.0276 (inactive)
